Measured values published in paper PMC7862700, “An all-to-all approach to the identification of sequence-specific readers for epigenetic DNA modifications on cytosine”.

How the values were obtained:
Test in all cases: DAPPL (digital affinity profiling via proximity ligation, sequencing); 10 mM Tris-HCl pH 7.5, 50 mM NaCl, 1 mM DTT, 4% glycerol, room temperature, 30 min; GST-TFs on glutathione beads, 16-mer random dsDNA library, 0.1% formaldehyde crosslink after washing; high values mean tight binding
Conditions in all cases: protein: recombinant; tags: N-terminal GST; dsDNA, one strand shown
FLI1 = target: T1, FLI1 (Homo sapiens, UniProt Q01543 1-452)
T1 sequence: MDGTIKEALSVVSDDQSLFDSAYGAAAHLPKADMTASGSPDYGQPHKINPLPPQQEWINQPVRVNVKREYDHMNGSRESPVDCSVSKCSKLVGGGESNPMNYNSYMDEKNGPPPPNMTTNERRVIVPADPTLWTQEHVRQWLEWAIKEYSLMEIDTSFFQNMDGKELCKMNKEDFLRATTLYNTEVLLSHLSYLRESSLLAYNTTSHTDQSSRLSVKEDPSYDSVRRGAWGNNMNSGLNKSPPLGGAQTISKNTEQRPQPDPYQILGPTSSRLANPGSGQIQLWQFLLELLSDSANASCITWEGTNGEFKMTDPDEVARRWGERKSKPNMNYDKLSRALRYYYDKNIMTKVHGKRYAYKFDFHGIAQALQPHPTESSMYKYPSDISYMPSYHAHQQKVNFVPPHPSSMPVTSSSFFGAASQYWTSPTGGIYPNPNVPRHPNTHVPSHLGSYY
How it was run: (§1)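 Human transcription factors carrying a GST fusion were produced in yeast, bound to glutathione beads, tagged with DNA barcodes and pooled together with a tag-only sample. Each pool was held with 200 nmole of a random double-stranded 16-mer DNA library in Tris/NaCl/DTT/glycerol buffer for 30 min at room temperature, then washed, crosslinked in 0.1% formaldehyde, proximity-ligated with BsaI/T4 ligase (1 h, 37 °C), PCR-amplified and sequenced on an Illumina NextSeq500. Binding signal is the read frequency of each hexamer for a given factor divided by its frequency in the tag-only sample.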

ELK1 = target: T2, ELK1 (Homo sapiens, UniProt P19419 1-428)
T2 sequence: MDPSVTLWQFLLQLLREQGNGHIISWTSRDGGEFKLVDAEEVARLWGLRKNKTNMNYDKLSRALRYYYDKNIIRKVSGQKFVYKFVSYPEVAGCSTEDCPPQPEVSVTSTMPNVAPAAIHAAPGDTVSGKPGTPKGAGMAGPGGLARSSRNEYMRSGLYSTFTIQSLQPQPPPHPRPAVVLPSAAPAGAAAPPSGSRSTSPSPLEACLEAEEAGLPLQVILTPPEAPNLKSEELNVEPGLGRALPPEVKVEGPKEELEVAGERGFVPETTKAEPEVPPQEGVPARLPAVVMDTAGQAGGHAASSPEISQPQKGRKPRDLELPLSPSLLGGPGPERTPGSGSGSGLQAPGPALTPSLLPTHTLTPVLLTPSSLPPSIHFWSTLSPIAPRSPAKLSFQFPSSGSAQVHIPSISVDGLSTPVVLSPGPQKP
How it was run: as §1

GABPA = target: T3, GABPA (Homo sapiens, UniProt Q06546 1-454)
T3 sequence: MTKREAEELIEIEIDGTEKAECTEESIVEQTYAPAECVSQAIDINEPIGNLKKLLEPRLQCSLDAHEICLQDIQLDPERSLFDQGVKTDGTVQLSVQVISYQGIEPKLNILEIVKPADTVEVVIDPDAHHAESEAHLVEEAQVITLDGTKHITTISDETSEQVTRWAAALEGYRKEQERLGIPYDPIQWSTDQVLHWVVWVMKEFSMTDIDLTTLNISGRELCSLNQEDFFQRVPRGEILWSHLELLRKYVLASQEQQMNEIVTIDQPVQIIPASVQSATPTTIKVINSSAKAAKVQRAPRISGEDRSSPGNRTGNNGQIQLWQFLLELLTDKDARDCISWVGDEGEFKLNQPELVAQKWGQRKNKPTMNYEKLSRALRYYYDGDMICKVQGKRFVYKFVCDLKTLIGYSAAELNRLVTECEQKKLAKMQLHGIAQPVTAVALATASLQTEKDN
How it was run: as §1

ERG = target: T4, ERG (Homo sapiens, UniProt P11308 1-479)
T4 sequence: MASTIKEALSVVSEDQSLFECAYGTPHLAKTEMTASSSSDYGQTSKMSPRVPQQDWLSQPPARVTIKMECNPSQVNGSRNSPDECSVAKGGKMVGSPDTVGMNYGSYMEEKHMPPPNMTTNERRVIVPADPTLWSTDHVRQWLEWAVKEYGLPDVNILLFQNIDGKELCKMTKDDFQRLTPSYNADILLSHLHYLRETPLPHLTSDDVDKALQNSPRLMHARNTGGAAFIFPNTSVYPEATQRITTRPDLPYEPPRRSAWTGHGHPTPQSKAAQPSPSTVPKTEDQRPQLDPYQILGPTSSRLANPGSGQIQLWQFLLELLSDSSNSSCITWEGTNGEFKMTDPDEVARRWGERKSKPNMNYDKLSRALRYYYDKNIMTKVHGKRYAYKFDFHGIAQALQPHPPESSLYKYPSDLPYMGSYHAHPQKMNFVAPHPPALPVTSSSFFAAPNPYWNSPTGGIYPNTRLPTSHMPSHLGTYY
How it was run: as §1

ELF1 = ELF1 (Homo sapiens, UniProt P32519 1-619)
How it was run: as §1

EHF = target: T5, EHF (Homo sapiens, UniProt Q9NZC4 1-300)
T5 sequence: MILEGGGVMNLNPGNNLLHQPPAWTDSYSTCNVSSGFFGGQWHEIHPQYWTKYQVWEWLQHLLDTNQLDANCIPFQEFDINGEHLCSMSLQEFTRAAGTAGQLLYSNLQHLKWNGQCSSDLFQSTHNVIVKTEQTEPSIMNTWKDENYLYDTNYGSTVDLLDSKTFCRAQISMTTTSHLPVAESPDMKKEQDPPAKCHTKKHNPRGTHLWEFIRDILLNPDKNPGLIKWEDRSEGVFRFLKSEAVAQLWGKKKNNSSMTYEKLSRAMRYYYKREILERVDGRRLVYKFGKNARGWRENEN
How it was run: as §1

SPI1 = SPI1 (Homo sapiens, UniProt P17947 1-270)
How it was run: as §1

SPIB = SPIB (Homo sapiens, UniProt Q01892 1-262)
How it was run: as §1

FEV = target: T6, FEV (Homo sapiens, UniProt Q99581 1-238)
T6 sequence: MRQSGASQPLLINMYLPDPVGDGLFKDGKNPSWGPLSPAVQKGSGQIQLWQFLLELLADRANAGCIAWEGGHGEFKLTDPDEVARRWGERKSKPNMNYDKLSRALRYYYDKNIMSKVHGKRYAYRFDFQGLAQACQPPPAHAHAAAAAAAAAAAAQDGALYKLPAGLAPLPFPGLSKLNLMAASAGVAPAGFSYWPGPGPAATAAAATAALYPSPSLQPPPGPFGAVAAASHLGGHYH
How it was run: as §1

ETV5 = ETV5 (Homo sapiens, UniProt P41161 1-510)
How it was run: as §1

SPIC = target: T7, SPIC (Homo sapiens, UniProt Q8N5J4 1-248)
T7 sequence: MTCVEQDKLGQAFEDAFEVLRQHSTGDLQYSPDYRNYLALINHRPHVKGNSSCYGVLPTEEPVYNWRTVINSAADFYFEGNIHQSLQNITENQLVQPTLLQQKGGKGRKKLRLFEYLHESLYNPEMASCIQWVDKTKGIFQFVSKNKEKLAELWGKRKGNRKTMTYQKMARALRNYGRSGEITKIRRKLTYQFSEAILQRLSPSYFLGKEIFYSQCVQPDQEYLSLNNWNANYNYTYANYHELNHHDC
How it was run: as §1

ELF4 = ELF4 (Homo sapiens, UniProt Q99607 1-663)
How it was run: as §1

ETV1 = ETV1 (Homo sapiens, UniProt P50549 1-477)
How it was run: as §1

ERF = target: T8, ERF (Homo sapiens, UniProt P50548 1-548)
T8 sequence: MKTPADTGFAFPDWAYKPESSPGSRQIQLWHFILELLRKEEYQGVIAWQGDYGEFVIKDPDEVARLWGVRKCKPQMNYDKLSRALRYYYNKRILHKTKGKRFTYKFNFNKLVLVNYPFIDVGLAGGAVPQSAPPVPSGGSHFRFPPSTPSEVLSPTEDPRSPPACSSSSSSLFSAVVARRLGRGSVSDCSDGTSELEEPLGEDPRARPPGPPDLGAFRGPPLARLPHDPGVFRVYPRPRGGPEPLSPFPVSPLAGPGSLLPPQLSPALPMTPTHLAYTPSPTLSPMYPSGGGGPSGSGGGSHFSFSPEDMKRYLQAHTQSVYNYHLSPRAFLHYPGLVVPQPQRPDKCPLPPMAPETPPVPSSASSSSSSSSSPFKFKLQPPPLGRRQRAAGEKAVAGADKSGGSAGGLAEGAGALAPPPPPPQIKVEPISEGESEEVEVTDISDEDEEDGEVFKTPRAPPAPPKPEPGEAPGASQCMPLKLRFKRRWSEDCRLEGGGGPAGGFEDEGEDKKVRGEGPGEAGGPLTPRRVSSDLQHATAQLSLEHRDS
How it was run: as §1

ETV3L = target: T9, ETV3L (Homo sapiens, UniProt Q6ZN32 1-361)
T9 sequence: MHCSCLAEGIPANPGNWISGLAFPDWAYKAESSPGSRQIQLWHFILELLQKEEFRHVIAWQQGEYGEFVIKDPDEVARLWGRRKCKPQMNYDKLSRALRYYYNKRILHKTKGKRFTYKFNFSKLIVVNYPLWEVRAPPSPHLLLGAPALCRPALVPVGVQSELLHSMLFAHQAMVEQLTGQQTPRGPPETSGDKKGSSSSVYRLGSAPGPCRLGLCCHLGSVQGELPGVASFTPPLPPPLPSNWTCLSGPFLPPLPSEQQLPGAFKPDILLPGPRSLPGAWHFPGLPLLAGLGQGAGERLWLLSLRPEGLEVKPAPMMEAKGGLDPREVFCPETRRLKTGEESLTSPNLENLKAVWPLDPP
How it was run: as §1

ETS2 = target: T10, ETS2 (Homo sapiens, UniProt P15036 1-469)
T10 sequence: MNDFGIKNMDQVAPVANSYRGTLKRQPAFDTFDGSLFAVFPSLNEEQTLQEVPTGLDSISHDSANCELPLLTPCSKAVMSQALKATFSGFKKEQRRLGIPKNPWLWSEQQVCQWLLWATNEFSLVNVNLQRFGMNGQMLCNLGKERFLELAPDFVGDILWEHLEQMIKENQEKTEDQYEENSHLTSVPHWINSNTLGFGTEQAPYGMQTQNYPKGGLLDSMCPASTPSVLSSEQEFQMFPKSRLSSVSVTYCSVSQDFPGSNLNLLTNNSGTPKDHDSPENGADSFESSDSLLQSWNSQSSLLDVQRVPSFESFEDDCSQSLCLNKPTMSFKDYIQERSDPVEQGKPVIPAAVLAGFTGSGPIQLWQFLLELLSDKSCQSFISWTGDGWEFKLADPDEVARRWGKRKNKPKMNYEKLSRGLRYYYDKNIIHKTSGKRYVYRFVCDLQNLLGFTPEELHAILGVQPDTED
How it was run: as §1

SPDEF = target: T11, SPDEF (Homo sapiens, UniProt O95238 1-335)
T11 sequence: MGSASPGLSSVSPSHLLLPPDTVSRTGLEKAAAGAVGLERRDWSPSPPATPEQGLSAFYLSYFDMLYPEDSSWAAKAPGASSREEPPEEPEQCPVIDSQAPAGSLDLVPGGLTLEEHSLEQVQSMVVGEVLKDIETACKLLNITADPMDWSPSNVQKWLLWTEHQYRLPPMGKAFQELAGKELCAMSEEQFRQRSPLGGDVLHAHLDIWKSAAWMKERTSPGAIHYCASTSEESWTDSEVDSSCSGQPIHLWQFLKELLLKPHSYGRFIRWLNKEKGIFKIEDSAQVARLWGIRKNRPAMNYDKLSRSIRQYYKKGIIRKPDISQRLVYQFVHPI
How it was run: as §1

ETV3 = target: T12, ETV3 (Homo sapiens, UniProt P41162-2 1-143)
T12 sequence: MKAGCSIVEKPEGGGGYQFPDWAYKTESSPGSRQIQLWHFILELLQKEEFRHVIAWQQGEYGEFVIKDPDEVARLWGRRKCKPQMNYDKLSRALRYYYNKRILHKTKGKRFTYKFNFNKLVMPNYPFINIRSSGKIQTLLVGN
How it was run: as §1

ETV6 = ETV6 (Homo sapiens, UniProt P41212 1-452)
How it was run: as §1

Sequence of ELF1 (P32519 whole entry): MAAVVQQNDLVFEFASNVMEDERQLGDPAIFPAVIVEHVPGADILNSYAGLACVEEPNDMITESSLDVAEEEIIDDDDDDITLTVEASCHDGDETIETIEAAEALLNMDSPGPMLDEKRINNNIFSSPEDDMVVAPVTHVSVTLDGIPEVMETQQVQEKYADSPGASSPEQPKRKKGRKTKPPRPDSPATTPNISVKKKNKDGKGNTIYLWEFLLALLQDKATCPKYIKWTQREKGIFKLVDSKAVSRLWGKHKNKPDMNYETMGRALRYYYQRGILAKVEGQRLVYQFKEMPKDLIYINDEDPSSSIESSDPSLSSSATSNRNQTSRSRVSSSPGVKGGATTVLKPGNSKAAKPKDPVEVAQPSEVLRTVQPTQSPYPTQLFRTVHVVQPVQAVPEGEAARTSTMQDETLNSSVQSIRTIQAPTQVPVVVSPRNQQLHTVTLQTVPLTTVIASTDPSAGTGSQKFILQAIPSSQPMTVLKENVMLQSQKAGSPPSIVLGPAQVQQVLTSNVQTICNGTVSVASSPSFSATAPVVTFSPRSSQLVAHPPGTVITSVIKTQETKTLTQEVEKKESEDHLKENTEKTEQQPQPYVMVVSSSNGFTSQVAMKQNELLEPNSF
Sequence of ETV5 (P41161 whole entry): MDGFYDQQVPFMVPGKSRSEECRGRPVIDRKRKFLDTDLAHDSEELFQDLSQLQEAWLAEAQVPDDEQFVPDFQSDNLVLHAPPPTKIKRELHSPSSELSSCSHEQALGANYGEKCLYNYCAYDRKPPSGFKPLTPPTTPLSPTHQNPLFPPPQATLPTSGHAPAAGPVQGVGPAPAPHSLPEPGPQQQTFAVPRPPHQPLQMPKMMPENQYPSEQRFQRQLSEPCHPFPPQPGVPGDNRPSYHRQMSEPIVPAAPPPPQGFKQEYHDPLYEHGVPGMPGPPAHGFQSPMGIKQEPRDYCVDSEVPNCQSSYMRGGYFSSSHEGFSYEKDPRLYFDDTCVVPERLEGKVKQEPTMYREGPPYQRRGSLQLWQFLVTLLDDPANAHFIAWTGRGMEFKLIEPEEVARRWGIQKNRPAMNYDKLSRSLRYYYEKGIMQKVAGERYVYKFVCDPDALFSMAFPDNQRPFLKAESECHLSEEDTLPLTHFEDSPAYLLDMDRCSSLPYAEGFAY
Sequence of ETV6 (P41212 whole entry): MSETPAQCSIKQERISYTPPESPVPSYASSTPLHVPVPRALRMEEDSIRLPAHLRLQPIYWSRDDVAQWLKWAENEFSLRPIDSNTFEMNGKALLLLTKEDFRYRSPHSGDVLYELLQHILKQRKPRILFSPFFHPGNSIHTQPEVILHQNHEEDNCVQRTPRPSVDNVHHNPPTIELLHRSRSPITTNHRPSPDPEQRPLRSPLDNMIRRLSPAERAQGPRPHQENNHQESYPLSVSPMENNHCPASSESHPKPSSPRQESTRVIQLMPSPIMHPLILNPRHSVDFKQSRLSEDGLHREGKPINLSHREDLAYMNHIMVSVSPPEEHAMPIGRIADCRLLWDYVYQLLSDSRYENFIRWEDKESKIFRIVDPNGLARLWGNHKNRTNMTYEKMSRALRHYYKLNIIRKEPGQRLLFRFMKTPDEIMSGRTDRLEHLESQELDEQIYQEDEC
Sequence of ETV1 (P50549 whole entry): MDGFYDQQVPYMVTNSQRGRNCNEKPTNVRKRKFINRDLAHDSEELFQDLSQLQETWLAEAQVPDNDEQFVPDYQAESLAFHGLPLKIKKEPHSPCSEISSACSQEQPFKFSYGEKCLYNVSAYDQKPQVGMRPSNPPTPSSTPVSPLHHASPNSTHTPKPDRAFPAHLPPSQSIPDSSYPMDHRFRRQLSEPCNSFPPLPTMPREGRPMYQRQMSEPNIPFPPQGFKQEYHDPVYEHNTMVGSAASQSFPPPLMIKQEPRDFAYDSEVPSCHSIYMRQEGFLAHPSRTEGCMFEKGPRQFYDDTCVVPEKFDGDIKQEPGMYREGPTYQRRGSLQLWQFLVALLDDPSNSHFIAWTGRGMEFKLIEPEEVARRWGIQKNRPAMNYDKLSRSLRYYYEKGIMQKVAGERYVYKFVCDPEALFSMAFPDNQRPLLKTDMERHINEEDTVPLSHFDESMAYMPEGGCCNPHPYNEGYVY
Sequence of ELF4 (Q99607 whole entry): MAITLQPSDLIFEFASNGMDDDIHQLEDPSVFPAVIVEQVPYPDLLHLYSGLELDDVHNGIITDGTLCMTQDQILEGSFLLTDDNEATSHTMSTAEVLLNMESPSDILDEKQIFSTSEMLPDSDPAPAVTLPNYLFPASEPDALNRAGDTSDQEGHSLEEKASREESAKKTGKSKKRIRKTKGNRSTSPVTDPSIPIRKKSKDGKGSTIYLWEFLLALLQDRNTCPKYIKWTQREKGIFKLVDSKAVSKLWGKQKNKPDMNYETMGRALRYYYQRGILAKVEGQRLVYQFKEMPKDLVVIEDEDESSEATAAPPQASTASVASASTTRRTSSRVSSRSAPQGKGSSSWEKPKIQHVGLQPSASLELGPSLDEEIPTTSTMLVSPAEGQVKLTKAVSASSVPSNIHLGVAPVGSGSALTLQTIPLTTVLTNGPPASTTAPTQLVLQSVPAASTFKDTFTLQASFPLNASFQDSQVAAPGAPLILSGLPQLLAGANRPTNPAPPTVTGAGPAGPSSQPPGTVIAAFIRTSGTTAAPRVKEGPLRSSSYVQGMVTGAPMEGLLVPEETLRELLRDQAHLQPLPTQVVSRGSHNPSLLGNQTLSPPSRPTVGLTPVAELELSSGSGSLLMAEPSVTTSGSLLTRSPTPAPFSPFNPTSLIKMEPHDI
Sequence of SPIB (Q01892 whole entry): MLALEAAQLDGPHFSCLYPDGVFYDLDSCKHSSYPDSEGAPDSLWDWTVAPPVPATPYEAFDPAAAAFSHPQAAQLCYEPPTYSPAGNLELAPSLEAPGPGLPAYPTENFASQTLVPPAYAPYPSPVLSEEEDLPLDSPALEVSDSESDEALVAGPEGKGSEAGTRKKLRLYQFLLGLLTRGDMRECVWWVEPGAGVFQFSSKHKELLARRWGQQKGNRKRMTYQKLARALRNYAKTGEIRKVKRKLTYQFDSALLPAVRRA

Sequence: TGGACC
- binding signal (FLI1): 1.11 fold enrichment (6-mer frequency, TF over GST control)
- binding signal (ELK1): 1.03 fold enrichment (6-mer frequency, TF over GST control)
- binding signal (GABPA): 1.09 fold enrichment (6-mer frequency, TF over GST control)
- binding signal (ERG): 1.04 fold enrichment (6-mer frequency, TF over GST control)
- binding signal (ELF1): 1.06 fold enrichment (6-mer frequency, TF over GST control)
- binding signal (EHF): 1.1 fold enrichment (6-mer frequency, TF over GST control)
- binding signal (SPI1): 1.1 fold enrichment (6-mer frequency, TF over GST control)
- binding signal (SPIB): 1.02 fold enrichment (6-mer frequency, TF over GST control)
- binding signal (FEV): 1.17 fold enrichment (6-mer frequency, TF over GST control)
- binding signal (ETV5): 1.05 fold enrichment (6-mer frequency, TF over GST control)
- binding signal (SPIC): 1.16 fold enrichment (6-mer frequency, TF over GST control)
- binding signal (ELF4): 1.06 fold enrichment (6-mer frequency, TF over GST control)
- binding signal (ETV1): 1.08 fold enrichment (6-mer frequency, TF over GST control)
- binding signal (ERF): 1.11 fold enrichment (6-mer frequency, TF over GST control)
- binding signal (ETV3L): 1.13 fold enrichment (6-mer frequency, TF over GST control)
- binding signal (ETS2): 1.04 fold enrichment (6-mer frequency, TF over GST control)
- binding signal (SPDEF): 1.05 fold enrichment (6-mer frequency, TF over GST control)
- binding signal (ETV3): 1.04 fold enrichment (6-mer frequency, TF over GST control)
- binding signal (ETV6): 1.08 fold enrichment (6-mer frequency, TF over GST control)
